Results as given in PubChem BioAssay AID743358 (Broad Institute, 2014).
Calls of active or inactive are those of the source.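 The calls were made as follows: active = ATP signal drop in HepG2 cells with fitted half-maximal concentration at most twice the top tested dose; inconclusive = flat curve losing 30 to 70% signal, or poor fit; inactive = the rest.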

Test: HepG2 cell cytotoxicity, dose response, cytotoxicity control, luminescence, dry powder, set 9 (AID 743358)
Settings: HepG2 viability, ATP luminescence, 72 h; series mostly up to 26 µM; activity change, negative = cytotoxicity: at the top concentration

SMILES | activity change, negative = cytotoxicity
CN1c2ccc(-c3ccc(F)cc3)cc2[C@H]2[C@H](CCN2C(=O)Nc2cc(F)ccc2F)[C@H]1CO | -1.9% [at 23.5 µM] (inactive)
CC(=O)c1ccc(NCCNC(=O)c2ccc3c(c2)OCO3)cc1 | 12.5% (inactive)
CC(C)NC(=O)N1CC[C@@H]2[C@@H](CO)N(C)c3ccc(-c4ccc(F)cc4)cc3[C@@H]21 | 3.41% (inactive)
CN1c2ccc(-c3cccc(F)c3)cc2[C@@H]2[C@@H](CCN2C(=O)c2ccc3c(c2)OCO3)[C@H]1CO | 3.64% (inactive)
CN1c2ccc(-c3cccc(F)c3)cc2[C@H]2[C@H](CCN2C(=O)CCCCCCC(=O)O)[C@H]1CO | 22% (inactive)
CC(=O)c1ccc(N2CCN(C(=O)c3ccccc3Cl)CC2)cc1 | -4.95% (inactive)
CNC(=O)c1ccc(N2CCN(C(=O)c3ccc4c(c3)OCO4)CC2)cc1 | -4.16% (inactive)
CC(=O)c1ccc(N2CCN(C(=O)c3ccc4c(c3)OCO4)[C@H](C)C2)cc1 | 0.077% (inactive)
CCCNC(=O)N1CC[C@@H]2[C@@H](CO)N(C)c3ccc(-c4ccc(F)cc4)cc3[C@@H]21 | 5.94% (inactive)
CN1c2ccc(-c3cccc(F)c3)cc2[C@H]2[C@H](CCN2C(=O)CCCCCCN)[C@H]1CO | -2.25% (inactive)
CN1c2ccc(-c3cccc(F)c3)cc2[C@H]2[C@H](CCN2C(=O)Cc2cccnc2)[C@H]1CO | 2.12% (inactive)
CN1c2ccc(-c3cccc(F)c3)cc2[C@@H]2[C@@H](CCN2C(=O)c2ccc3c(c2)OCO3)[C@@H]1CO | -6.13% (inactive)
CN1c2ccc(-c3ccc(F)cc3)cc2[C@H]2[C@H](CCN2C(=O)Cc2ccccn2)[C@H]1CO | 11.1% (inactive)
CN1c2ccc(-c3ccc(F)cc3)cc2[C@H]2[C@H](CCN2C(=O)Cc2cccnc2)[C@H]1CO | -3.17% [at 23.5 µM] (inactive)
